{"source": "PubChem BioAssay (NCATS)", "note": "Results filed as inconclusive are left out. Entries that show only a call come without a potency. Activity calls are given as the source filed them. Calls come from the whole dose curve; as a rule, active = well fitted inhibition curve with a large enough effect; inconclusive = small, poorly fitted or top-dose-only effect; inactive = flat fitted curve, though single readings scatter.", "data": [{"tested_on": "CRL-7250", "test": "qHTS assay to identify novel small-molecules to repurpose for Merkel cell carcinoma treatment (AID 1296009); note: nearly all actives have a fitted effect of over 60% in size", "details": "MCC and control cell lines, CellTiter-Glo viability, 72 h; series mostly up to 92 µM", "in_short": "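72 hr, 37 degree celsius; NPC 8-pt / MIPE 11-pt dose response; compound pinned in DMSO; CellTiter-Glo, 10 min RT, luminescence; normalized to no-cell and DMSO controls.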", "values": [{"smiles": "CC(C)(CO)c1cc2cc(NC(=O)C3(c4ccc5c(c4)OC(F)(F)O5)CC3)c(F)cc2n1CC(O)CO", "note": "(stereo not given)", "Potency": "inactive"}, {"smiles": "CC(C)C[C@H](CC(=O)NO)C(=O)N[C@H](C(=O)N[C@@H](C)C(=O)NCCN)C(C)(C)C", "outcome": "inactive [at 9.27 µM]"}, {"smiles": "O=C(O)Cc1cc(I)c(Oc2ccc(O)c(I)c2)c(I)c1", "Potency": "inactive"}, {"smiles": "CCCCCOC(=O)Nc1nc(=O)n(C2O[C@H](C)[C@@H](O)[C@H]2O)cc1F", "note": "(stereo not given in full)", "Potency": "inactive"}, {"smiles": "C=C1C(O)CC2C(C(=O)O)=COC(O[C@@H]3O[C@H](COC(=O)c4ccc(O)cc4)[C@@H](O)[C@H](O)[C@H]3O)C12", "note": "(stereo not given in full)", "Potency": "inactive"}, {"smiles": "CC12CCC3c4ccc(OC5OC(C(=O)O)C(O)C(O)C5O)cc4CCC3C1CCC2O", "note": "(stereo not given)", "Potency": "inactive"}, {"smiles": "CC(C)/C=C1/NC(=O)C(C(C)C)n2c1nc1c(O)cccc1c2=O", "note": "(stereo not given)", "Potency": "inactive"}, {"smiles": "COC1=Cc2c(nc3n(c2=O)C(C)C(=O)NC3(O)C(C)C)OC=C1", "note": "(stereo not given)", "Potency": "inactive"}, {"smiles": "C=CC(C)(CC/C=C(\\C)C(=O)OC)OC1OC(COC(=O)CC(C)(O)CC(=O)O)C(OC2OC(CO)C(O)C(O)C2O)C(O)C1O", "note": "(stereo not given)", "Potency": "inactive"}, {"smiles": "OC/C=C/C=C/[C@H]1Cc2cc(O)cc(O)c2O1", "Potency": "inactive"}, {"smiles": "O=C(NCCCN1CCC2(CC1)OCc1ccccc12)[C@H]1CCCN1Cc1ccccc1", "Potency": "inactive"}, {"smiles": "CC(=O)OC1CC(C(C)(C)O)OC2CCC3(C)OC4=C(C(=O)C=C5C(C)C(OC(C)=O)C6(C)C(C)OC546)C(O)C3C12C", "note": "(stereo not given)", "Potency": "inactive"}, {"smiles": "C=C(C)C1CCC2(C(=O)O)CCC3(C(=O)O)C(CCC4C5(C)CCC(O)C(C)(C(=O)O)C5CCC43C)C12", "note": "(stereo not given)", "Potency": "inactive"}, {"smiles": "CN1CCc2cc(Cl)c(O)cc2[C@@H](c2cccc3c2OCC3)C1", "Potency": "inactive"}, {"smiles": "C=C1CC[C@@H]2[C@@](C)(CO[C@@H]3O[C@H](CO)C(O)[C@H](O)C3O)[C@H](O)CC[C@@]2(C)[C@@H]1CC/C(C)=C/CO", "note": "(stereo not given in full)", "outcome": "inactive [at 9.27 µM]"}, {"smiles": "O=C(OC[C@@]1(O)CO[C@@H](O[C@H]2[C@H](Oc3ccc(O)cc3)O[C@H](CO)[C@@H](O)[C@@H]2O)[C@@H]1O)c1ccc(O)cc1", "Potency": "inactive"}, {"smiles": "COc1cccc(OC)c1-c1cc(C(=O)N[C@@H](CC(C)C)C(=O)O)nn1-c1ccnc2cc(Cl)ccc12", "Potency": "inactive"}, {"smiles": "CC1(C)C[C@H](O)C[C@@]2(C)[C@H]1[C@H](O)C=C1COC(=O)[C@@]12O", "Potency": "inactive"}, {"smiles": "C[C@@H]1O[C@@H](O[C@H]2[C@@H]3C=CO[C@@H](O[C@@H]4O[C@H](CO)[C@@H](O)[C@H](O)[C@H]4O)[C@@H]3[C@@]3(CO)O[C@@H]23)[C@H](OC(=O)/C=C/c2ccc(O)c(O)c2)[C@H](O)[C@H]1O", "Potency": "inactive"}, {"smiles": "C/C=C1/[C@H](O[C@@H]2O[C@H](CO)[C@@H](O)[C@H](O)[C@H]2O)OC=C(C(=O)OC)[C@H]1CC(=O)O[C@@H]1O[C@H](CO)[C@@H](O)[C@H](O)[C@H]1O", "Potency": "inactive"}, {"smiles": "N#Cc1c[nH]c2c(C(=O)N3CCN(CCc4ccc(F)cc4)CC3)cccc12", "Potency": "inactive"}, {"smiles": "C[C@@H]1CC[C@@]23CC[C@]4(C)[C@@](C=CC5[C@@]6(C)CC[C@H](O)C(C)(C)C6CC[C@]54C)(OC2=O)C3[C@H]1C", "note": "(stereo not given in full)", "Potency": "inactive"}, {"smiles": "COC(=O)c1ccccc1O[C@@H]1O[C@H](CO)[C@@H](O)[C@H](O)[C@H]1O[C@@H]1O[C@@H](C)[C@H](O)[C@@H](O)[C@H]1O", "Potency": "inactive"}, {"smiles": "COc1ccccc1N1CCN(CC(C(=O)NC(C)(C)C)c2ccccc2)CC1", "note": "(stereo not given)", "Potency": "inactive"}, {"smiles": "COC(O)(CC(C)C)C1Oc2cc(C)[nH]c(=O)c2O1", "note": "(stereo not given)", "Potency": "inactive"}, {"smiles": "CCn1c(=O)n([C@H]2CCCN(c3nccc(-c4cc5ccccc5o4)n3)C2)c2ccccc21", "Potency": "inactive"}, {"smiles": "CC1=C(C)C(=O)OC(C(C)C2CCC3C4C5OC5C5(O)CC(OC6OC(CO)C(OC7OC(C)C(O)C(O)C7O)C(O)C6O)CC(O)C5(C)C4CCC23C)C1", "note": "(stereo not given)", "Potency": "inactive"}, {"smiles": "C=C(COC(=O)CC(C)C)C1Cc2cc(C(C)=O)ccc2O1", "note": "(stereo not given)", "Potency": "inactive"}, {"smiles": "COc1c(OC2OC(CO)C(O)C(O)C2O)ccc(O)c1C(=O)OCc1ccccc1O[C@@H]1O[C@H](CO)[C@@H](O)[C@H](O)[C@H]1O", "note": "(stereo not given in full)", "Potency": "inactive"}, {"smiles": "Cc1onc(-c2ccccc2Cl)c1C(=O)N(C)c1ccc(Cl)cc1", "Potency": "inactive"}, {"smiles": "CC(=O)OC[C@]1(O)[C@H]2[C@H](OC(=O)CC(C)C)OC=C(CO[C@@H]3O[C@H](CO)[C@@H](O)[C@H](O)[C@H]3O)[C@H]2C[C@@H]1O", "Potency": "inactive"}, {"smiles": "CC(O)CCC1C(CO[C@@H]2O[C@H](CO)[C@@H](O)[C@H](O)[C@H]2O)CC(O)CC1(C)C", "note": "(stereo not given in full)", "Potency": "inactive"}, {"smiles": "C[C@@H](CC[C@@H]1[C@@]2(C)CCCC(C)(C)C2CC[C@@]1(C)O)CC(=O)O", "note": "(stereo not given in full)", "Potency": "inactive"}, {"smiles": "CC(=O)OCC1=C[C@H](O)[C@@H]2C(C(=O)O)=CO[C@@H](O[C@@H]3O[C@H](CO)[C@@H](O)[C@H](O)[C@H]3O)[C@H]12", "Potency": "inactive"}, {"smiles": "COc1cc(O)c2c(c1Cl)CC(C)OC2=O", "note": "(stereo not given)", "Potency": "inactive"}, {"smiles": "C[C@@H]1O[C@@H](O[C@H]2[C@H](O[C@H]3CC[C@@]4(C)C(CC[C@]5(C)C4CC=C4C6CC(C)(C)CC[C@]6(C(=O)O[C@@H]6O[C@H](CO[C@@H]7O[C@H](CO)[C@@H](O[C@@H]8O[C@@H](C)[C@H](O)[C@@H](O)[C@H]8O)[C@H](O)[C@H]7O)[C@@H](O)[C@H](O)[C@H]6O)CC[C@]45C)[C@]3(C)CO)OC[C@H](O)[C@@H]2O)[C@H](O)[C@H](O)[C@H]1O", "note": "(stereo not given in full)", "outcome": "inactive [at 9.27 µM]"}, {"smiles": "C=C[C@H]1CN2CC[C@H]1C[C@@H]2C(O)c1ccnc2ccc(OC)cc12", "note": "(stereo not given in full)", "Potency": "inactive"}, {"smiles": "OC[C@H]1O[C@@H](Oc2ccc(O)c3cccc(O)c23)[C@H](O)[C@@H](O)[C@@H]1O", "Potency": "inactive"}, {"smiles": "COc1cc(C)c(C(=O)OC2C(C)OC(OC3CCC(C)C4C3C=C(C)C3/C(C)=C\\CC/C(C)=C/C5(C)C=C(C(=O)O)C(C)CC56OC(=O)/C(=C(\\O)C34C)C6=O)C(O)C2O)c(OC)c1", "note": "(stereo not given)", "outcome": "inactive [at 9.27 µM]"}, {"smiles": "COC1=CC(=O)O[C@@H](/C=C/c2ccccc2)[C@@H]1O", "Potency": "inactive"}]}]}
